The values that follow come from PubChem BioAssay AID1224903 (Bradner/Qi Labs at DFCI, 2016).

“And” between values parts separate entries of the source, which are not always exact repeats. Identical values can stand only once. Screen size: about 66,000 compounds; about 720 (1.1%) were called active. Rule as the data show it: active = normalised signal below about 0.5; inactive = the rest, inconclusive results apart. Many of the other results were omitted from the sample, so actives are more common in it than they were.

The target of this assay is Chromobox protein homolog 7 (Homo sapiens) (UniProt O95931). The experiment in a line: CBX7 chromodomain binding inhibitors, primary screen, biochemical, AlphaScreen (AID 1224903). The note with it: AlphaScreen His6-CBX7 / biotin-H3K27me3 peptide binding, stronger effect = lower value; z-score: measured here: z-score of CBX7 signal. On the technique in general: Alpha assays give light when donor and acceptor beads are brought close together.
Chain of Chromobox protein homolog 7 (Homo sapiens) (O95931 whole entry, looked up): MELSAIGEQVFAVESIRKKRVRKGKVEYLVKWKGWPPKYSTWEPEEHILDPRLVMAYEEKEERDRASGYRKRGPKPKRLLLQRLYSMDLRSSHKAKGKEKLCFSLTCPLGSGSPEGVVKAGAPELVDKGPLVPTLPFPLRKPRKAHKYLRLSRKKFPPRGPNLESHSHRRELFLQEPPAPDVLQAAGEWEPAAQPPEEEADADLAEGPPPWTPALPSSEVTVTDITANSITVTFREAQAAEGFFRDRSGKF
In the case of `CC(=O)Oc1ccc(C2CC(=O)Nc3cc4c(cc32)OCO4)cc1` (configuration not stated), the normalised signal (fraction of DMSO) is 0.988 (inactive) and the z-score stood at -0.494.

For the compound `O=C(CCCN1C(=O)CSc2ncccc21)NC1CCN(Cc2ccccc2)CC1`, the normalised signal (fraction of DMSO) was 1.02 (inactive) and the z-score is 0.27.

As to `CC1(C)C=c2c(nnc3ncnn23)=C(O)C1`, the normalised signal (fraction of DMSO) was 0.00873 (active) and the z-score was -15.7.

As to `CC(=O)Nc1ccccc1-c1nc2ccccc2n(C)c1=O`, the normalised signal (fraction of DMSO) is 1.23 (inactive) and the z-score was 3.65.

Take `CCOc1ccc(CNC(=O)C(C)N2C(=O)COc3ccc(C)cc32)cc1` (configuration not stated): the normalised signal (fraction of DMSO) is 0.421 (active) and the z-score was -10.5.

As to `Cc1ccc(-c2nnc(Nc3ccc(OCC(N)=O)cc3)c3ccccc23)cc1S(=O)(=O)NC(C)C`, the normalised signal (fraction of DMSO) was 0.723 (inactive) and the z-score was found to be -5.21.

Regarding `CC(C)N(CCCNC(=O)C1CCC(=O)N1Cc1ccc(F)cc1)Cc1ccccc1` (configuration not stated), the normalised signal (fraction of DMSO) was 0.995 (inactive) and the z-score stood at -0.146.

Regarding `CC1(C)CC(=O)c2cc(OCC(=O)NCCCN3CCCC3)ccc2O1`, the normalised signal (fraction of DMSO) is 0.509 (inactive) and the z-score was -9.7.

Regarding `Cc1ccc(Nc2cc(C(=O)O)c3ccccc3n2)cc1`, the normalised signal (fraction of DMSO) is 1.11 (inactive) and the z-score is 1.21.

Turning to `COc1ccc(-n2ccnc2SCC(=O)Nc2ccc(C)cc2)cc1`, the normalised signal (fraction of DMSO) is 0.62 (inactive) and the z-score was -0.504.

With `COc1cc(-c2nc(-c3ccccc3)c(-c3ccccc3)[nH]2)ccc1OCC(=O)O`, the normalised signal (fraction of DMSO) was 0.774 (inactive) and the z-score is -0.891.

With `CCCCc1ccc(NC(=O)CSc2nccn2-c2cccc(C)c2C)cc1`, the normalised signal (fraction of DMSO) was 0.742 (inactive) and the z-score was -0.258.

Consider `Cc1ccc2[nH]c(C)c(CCNS(=O)(=O)c3ccc(C)c(C)c3C)c2c1`, for which the normalised signal (fraction of DMSO) was 0.951 (inactive) and the z-score came to -0.467.

As for `CCOC(=O)c1sc(NC(=O)c2ccc(OCC)cc2)nc1-c1ccccc1`, the normalised signal (fraction of DMSO) was 0.993 (inactive) and the z-score was found to be -0.166.

Turning to `Cc1ccc(-c2nc3ncccc3o2)cc1NC(=O)c1ccc(Br)cc1`, the normalised signal (fraction of DMSO) was 0.923 (inactive) and the z-score was -0.643.

`COc1ccc2c(c1OC)C(=O)N(c1ncn[nH]1)C2`: the normalised signal (fraction of DMSO) is 0.25 (active) and the z-score was -16.

For the compound `Cc1ccc(Nc2c(-c3ccc(Cl)cc3)nc3sccn23)c(C)c1`, the normalised signal (fraction of DMSO) was 0.736 (inactive) and the z-score was -5.27.

As for `Cc1ccc(C2CC(c3ccc(C)cc3)n3ncnc3N2)cc1` (configuration not stated), the normalised signal (fraction of DMSO) is 1.02 (inactive) and the z-score was 0.839.

Consider `CCc1ccc(-n2cnc3cc(C(=O)NC4CCCC4)ccc32)cc1`, for which the normalised signal (fraction of DMSO) was 0.805 (inactive) and the z-score worked out at -3.38.

In the case of `CCOC(=O)c1cnc2c(C)cc(C)cc2c1Nc1ccc(N2CCOCC2)cc1`, the normalised signal (fraction of DMSO) was 0.35 (active) and the z-score was -16.2.

Turning to `COc1cccc(C(=O)Nc2ccc3oc(-c4ccccc4)nc3c2)c1`, the normalised signal (fraction of DMSO) is 1.16 (inactive) and the z-score worked out at 2.43.

Consider `Cc1cc(Br)ccc1NC(=O)CNC(=O)Cn1c(C)cc2ccccc2c1=O`, for which the normalised signal (fraction of DMSO) was 1.18 (inactive) and the z-score was determined as 1.84.

In the case of `COc1ccccc1NC(=O)Cn1ccc2ccccc2c1=O`, the normalised signal (fraction of DMSO) is 0.981 (inactive) and the z-score was determined as -0.168.

As to `CCCCOc1ccc(C(=O)N(Cc2ccc(OC)cc2)C2CCS(=O)(=O)C2)cc1` (configuration not stated), the normalised signal (fraction of DMSO) is 0.91 (inactive) and the z-score was found to be -0.0894.

As to `CC(C)NC(=O)c1ccc2nc(-c3ccccc3)c(-c3ccccc3)nc2c1`, the normalised signal (fraction of DMSO) was 1.07 (inactive) and the z-score was 0.662.

As to `COc1cccc(-c2nc(CS(=O)(=O)CC(=O)NCCCN(CC(C)C)CC(C)C)c(C)o2)c1`, the normalised signal (fraction of DMSO) was 1.42 (inactive) and the z-score was determined as 3.56.

Consider `Cc1ccc(C(=O)CN2C3=NCCN3c3ccccc32)cc1`, for which the normalised signal (fraction of DMSO) was 0.994 (inactive) and the z-score was -0.186.

As for `CCN1CCN(c2ccc(Nc3nc(-c4ccccc4)c4cc(Cl)ccc4n3)cc2)CC1`, the normalised signal (fraction of DMSO) was 0.231 (active) and the z-score was -24.9.

Take `Cc1ccc(C)c(CN2C(=O)CSc3ccc(C(=O)NCCCN4CCCCCC4)cc32)c1`: the normalised signal (fraction of DMSO) is 0.98 (inactive) and the z-score was -0.433.

On to `COc1ccc(Cl)cc1NC(=O)C1c2cc(OC)c(OC)cc2C(=O)N(C)C1c1ccccc1F` (configuration not stated), for which the normalised signal (fraction of DMSO) was 1.06 (inactive) and the z-score was 1.16.

For `Cc1cccc(N(C)C(=O)C(NS(=O)(=O)c2ccc3c(c2)CCC(=O)N3)c2ccccc2)c1` (configuration not stated), the normalised signal (fraction of DMSO) is 1.06 (inactive) and the z-score was 0.379.

`Nc1nonc1-c1noc(-c2c(F)cccc2F)n1`: the normalised signal (fraction of DMSO) is 1.09 (inactive) and the z-score was 0.864.

As for `COc1ccc(-c2nnc(NC(=O)c3ccc(S(=O)(=O)N4CC(C)OC(C)C4)cc3)o2)c(OC)c1` (configuration not stated), the normalised signal (fraction of DMSO) is 0.629 (inactive) and the z-score was -8.38.

Regarding `COc1ccc(-c2cc(C(=O)NCCCn3ccnc3)no2)cc1`, the normalised signal (fraction of DMSO) is 0.983 (inactive) and the z-score was -0.364.

With `CCCCCCNC(=O)c1c[nH]c2ccc(S(=O)(=O)N(CC)c3cccc(C)c3)cc2c1=O`, the normalised signal (fraction of DMSO) was 1.08 (inactive) and the z-score was 1.26.

On to `COc1ccc(NC2CC(=O)N(Cc3ccccc3)C2=O)cc1` (configuration not stated), for which the normalised signal (fraction of DMSO) is 1.18 (inactive) and the z-score is 0.412.

On to `Cc1cc(NC(=O)CSc2nnc(-c3ccc(Cl)s3)o2)no1`, for which the normalised signal (fraction of DMSO) was 1.1 (inactive) and the z-score was 1.02.

Regarding `COc1ccccc1Nc1nc(-c2ccc(Br)cc2)cs1`, the normalised signal (fraction of DMSO) is 0.904 (inactive) and 0.953 (inactive); the z-score is -2.04 and -0.747.

For `COc1ccc(CCNC(=O)CSc2nnc(CNC(=O)c3cccs3)o2)cc1OC`, the normalised signal (fraction of DMSO) was 0.975 (inactive) and the z-score is -0.715.

On to `Cc1ccc2oc(-c3cc(NC(=O)c4cccc(F)c4)ccc3Cl)nc2c1`, for which the normalised signal (fraction of DMSO) was 0.889 (inactive) and the z-score was -0.255.

For `CCc1nc2ccc(C(=O)NCC(OC)OC)cc2nc1CC`, the normalised signal (fraction of DMSO) was 1.13 (inactive) and the z-score was 0.801.
